This is one part of a sample in which hits are shown more often than they occur.
AmpC inh no detg: blocks E. coli AmpC beta-lactamase in detergent-free assay; P00811; AmpC nitrocefin hydrolysis, absorbance 480 nm, 0.0001% Triton; Potency, µM (doses to about 57.1 µM), for inactives: at the top dose activity change, negative = inhibition, most hits filed as inhibitors; 0.52% of 330,000 active;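 further: potency means the concentration at half of the fitted maximal effect; plate controls were no compound for no effect and no enzyme for full effect; nearly all actives have a fitted effect of over 20% in size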
Target sequence (P00811 whole entry, looked up): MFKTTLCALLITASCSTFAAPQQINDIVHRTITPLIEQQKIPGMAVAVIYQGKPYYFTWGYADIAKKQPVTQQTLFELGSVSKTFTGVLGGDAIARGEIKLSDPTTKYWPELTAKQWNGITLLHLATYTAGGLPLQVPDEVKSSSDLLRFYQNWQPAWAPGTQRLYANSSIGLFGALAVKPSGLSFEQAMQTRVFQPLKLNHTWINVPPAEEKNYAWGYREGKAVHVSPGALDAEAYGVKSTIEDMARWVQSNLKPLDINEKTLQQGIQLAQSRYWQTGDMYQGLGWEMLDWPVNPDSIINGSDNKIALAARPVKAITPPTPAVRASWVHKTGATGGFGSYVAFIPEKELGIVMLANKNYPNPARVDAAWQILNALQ
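20 mM phosphate pH 7.0 + 0.01% (detergent screen) or 0.0001% Triton X-100; 5.3 nM AmpC reagent; cpd preinc 15 min RT; nitrocefin (800 uM stock) to start; A480 q20 s × 4 min; Activity was normalised to no-enzyme and no-compound control wells.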
AmpC detergent: AmpC beta-lactamase inhibition with detergent present | AmpC hydrolysis of nitrocefin, absorbance 480 nm, 0.01% Triton | Potency, µM (highest dose often 114 µM), without a hit: top-dose activity change, negative = inhibition, most hits filed as inhibitors | 0.041% of 370,000 active | AID 485294 | P00811;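 further: potency means the concentration at half of the fitted maximal effect; 0% = no-compound wells and -100% = no-enzyme wells; nearly all actives have a fitted effect of over 25% in size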
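AmpC (5.3 nM in the dispensed reagent) in 20 mM phosphate pH 7.0 with 0.01% (detergent screen) or 0.0001% Triton X-100 was preincubated with compounds for 15 min at room temperature. Nitrocefin was then added from an 800 uM solution, and hydrolysis was followed at 480 nm.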
NS1 function inh: inhibitors of influenza NS1 protein function. 0.4% of 270,000 active. Potency, µM (titrated, usually from 46.1 µM), without a hit: at the highest dose activity, positive = more growth; calls by dose curve; further: potency means the concentration at half of the fitted maximal effect; actives are rising curves; nearly all actives have a fitted effect of over 50% in size
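OD600 was taken as the measure of yeast growth restored by compound in an NS1-expressing S. cerevisiae strain. Cells had been washed out of glucose medium and diluted 1:100 into galactose -URA medium, pH 6.0.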
Cycloheximide cs: counter-screen for Shiga toxin inhibitors: cycloheximide protein synthesis inhibition. 12% of 300,000 active. max response, %. cell reporter, cycloheximide protein synthesis inhibition counterscreen; in the data active means max response mostly above about 13%, no sharp cut-off; inactive means mostly below about 14%; further: read at 38.3 µM for the half of the compounds with a filed dose; 0% is about no effect
Shiga inhibitor: blocks Shiga toxin action in Vero cells. Vero cells, Shiga toxin protein synthesis inhibition reporter. inhibition, % at 38.7 µM. 9.2% of 290,000 active. AID 2315; in the data active means inhibition mostly above about 28%, no sharp cut-off; inactive means mostly below about 43%; further: 0% is about no effect
* = called active by the depositor; ? = inconclusive; . = no result given; [ ] = another dose, or the depositor's remark. Unless noted, the call rests on the fitted dose curve; in most records, active means well fitted curve in the direction sought with a large enough effect; inconclusive means small, poorly fitted or top-dose-only effect, or another doubt; inactive means no such curve, though single readings can be large; an effect the other way counts as inactive or inconclusive.

SMILES | AmpC inh no detg | AmpC detergent | NS1 function inh | Cycloheximide cs | Shiga inhibitor
C(=N\n1cnnc1)/c1ccc(OCc2cccc3ccccc23)cc1 | 77% | -11% | -101% | 20* | 33
CC(C)(C)c1ccc(C(=O)NCCOc2ccccc2)cc1 | -49% | -6% | -5% | 26* | 33
COc1ccc(Cc2[nH]n3c(=O)cc(C(C)C)nc3c2-c2ccccc2)cc1 | -36% | -1% | 0% | -4 | -17
CC(C)N(CC(=O)O)CC(=O)O | . | . | 2% | . | .
CCOc1ccc(C2CC(=O)N(c3cccc(F)c3)C3=C2C(=O)OC3)cc1 (stereo not drawn) | . | -3% | . | . | .
CCCN1CCN(CCNC(=O)Nc2cc(C)ccc2OC)CC1 | . | 20% | . | . | .
O=C(c1ccc(C(=O)N2CCCc3ccccc32)s1)N1CCCc2ccccc21 | -7% | -10% | -105% | -2 | -13
COc1cc(OC)cc(C(=O)NCCOc2ccccc2)c1 | -19% | -15% | -15% | 31* | 77*
COc1cc(N=C(N)N=C(N)N)c2ncccc2c1 | . | . | -3% | . | .
O=C(NCCn1cc(SCc2ccc(F)cc2)c2ccccc21)c1c(F)cccc1F | -27% | ? | 1% | 14* | 25
CCOC(=O)c1ccc(NC(=O)NNS(=O)(=O)c2cc(OC)ccc2OC)cc1 | -4% | 6% | 8% | 0 | -1
CN(C)N=Nc1nc2c(c(=O)n(C)c(=O)n2C)n1C | -15% | 5% | 4% | 2 | 11
O=C(Cn1c(=O)n(Cc2ccco2)c(=O)c2c3c(sc21)CCCCC3)c1ccccc1 | -38% | ? | ? | 12 | 57*
N/C(=N\OC(=O)/C=C/c1ccccc1)c1cccnc1 | -36% | -2% | -4% | 32* | 70*
N#Cc1cc([N+](=O)[O-])ccc1NC(=O)COC(=O)CN1C(=O)C2CCCCC2C1=O (stereo not drawn) | -9% | . | . | . | .
Cc1cc(NC(=O)c2cccc(S(=O)(=O)N3CCCCC3)c2)no1 | -23% | -3% | 9% | 9.3* | 11
c1ccc(CC2CCN(c3nc4ccccc4n4nnnc34)CC2)cc1 | -18% | 1% | ? | 8.5* | 17
CCOC(=O)CSc1nc2nc(C)cc(C)n2n1 | 10µM* | ? | 9% | 0 | 2
Cc1cccc(OCCn2c(=S)[nH]c3ccccc32)c1 | -18% | -9% | -15% | 13* | 19
O=C(CCOc1ccccc1)N1CCN(c2ccc(O)cc2)CC1 | 2% | 7% | 1% | 47* | 63*
COc1ccc(CCNC(=O)Cn2c(=O)nc(-c3ccccc3)c3ccccc32)cc1OC | . | 1% | . | . | .
Cn1c(SCC(=O)Nc2nccs2)nnc1C12CC3CC(CC(C3)C1)C2 | -14% | ? | -6% | 27* | 37
O=C(CCNC(=O)c1ccccc1Cl)NCC1COc2ccccc2O1 (stereo not drawn) | -4% | -13% | . | . | .
CC(C)c1cc(CNC(=O)CCc2nnc(CCCc3ccccc3)o2)on1 | 47% | -9% | -5% | 30* | 58*
O=S(=O)(c1cccc(-c2nc3ccccc3s2)c1)N1CCCC1 | ? | ? | 9% | 36* | 36
SMILES | AmpC inh no detg | AmpC detergent | NS1 function inh | Cycloheximide cs | Shiga inhibitor
CC(=O)c1ccc(OCCCC(=O)NCc2nnc3ccccn23)cc1 | -4% | ? | . | . | .
COc1ccc(OC)c(NC(=O)CC2C(=O)NCCN2C(=O)C(F)(F)F)c1 (stereo not drawn) | . | 0% | . | . | .
O=C(O)c1csc(N/N=C/c2ccc(Br)cc2)n1 | -43% | 1% | . | 16 | 13
COc1ccc(NC(=O)Cn2ncc(Cl)c(Cl)c2=O)cc1S(=O)(=O)N1CCOCC1 | -10% | -15% | 21% | 19* | 20
Cc1ccc(Cl)cc1-n1ncc2c(N3CCN(Cc4ccccc4)CC3)ncnc21 | . | -6% | . | . | .
CC(C)c1ccc(C(C(=O)NC2CCCC2)N(C(=O)c2csnn2)C2CC2)cc1 (stereo not drawn) | 37% | -3% | 7% | -5 | -8
Cc1ccc(O)c(NC(=O)c2cccc(NC(=O)c3ccco3)c2)c1 | -35% | -3% | -21% | 30* | 58*
CCCN(Cc1ccccc1)C(=O)Nc1ccc2c(c1)nnn2C | 0% | 2% | -10% | 19* | 40*
Cc1cccc(/C(N)=N/OC(=O)c2ccc(Br)o2)c1 | -11% | -2% | -19% | 91* | 90*
COc1ccc(C2c3sc(=O)[nH]c3SC3C(=O)N(c4ccccc4)C(=O)C32)cc1 (stereo not drawn) | ? | ? | -35% | -3 | 18
COc1cc(/C=N/Nc2ccc(Cl)c(C(=O)O)c2)ccc1OC(=O)c1cccs1 | -42% | 1% | -19% | 14 | 47
O=C(O)c1cccc(OS(=O)(=O)c2cc(Br)ccc2Br)c1 | -25% | -9% | . | . | .
Cc1ccc(C(=O)Nc2ncc(Cc3ccc(F)cc3)s2)o1 | 32µM* | ? | -6% | 41* | 156*
C/C(CC(=O)NCc1ccccc1)=N\NC(=O)c1cnccn1 | -18% | 0% | -1% | 12* | 40*
COc1cccc(NC(=O)c2oc3ccc(S(=O)(=O)N(C)C4CCCCC4)cc3c2C)c1 | . | -4% | . | . | .
Cc1cn2c(=O)cc(COC(=O)COc3ccc(F)cc3)nc2s1 | . | -1% | . | . | .
CC(=O)Nc1ccccc1NC(=O)C/C(C)=N/NC(=O)C1CCCCC1 | -13% | -11% | -3% | 15 | 2
N#CC1=C(N)N2C(=C(C#N)C1c1ccccc1)Sc1ccccc12 (stereo not drawn) | -35% | ? | -7% | 5 | -4
O=[N+]([O-])c1nn(-c2ccc(Cl)cc2)n(O)c1=NCc1ccccc1 | -16% | -6% | . | 36* | 61
CCN(CC)S(=O)(=O)c1ccc2c(c1)N(CC(=O)Nc1ccc(C)cc1C)C(=O)C1CCCN21 (stereo not drawn) | . | 3% | . | . | .
Cc1nn(-c2ccccc2)c(-n2cccc2)c1C(=O)NCCc1ccc(Cl)cc1 | . | 14% | . | . | .
COc1ccc(/C(N)=C/C(=O)C(C)(C)C)cc1 | -5% | -17% | -61% | 19* | 60
CCCN1C(=O)/C(=C/c2ccc(C)s2)NC1=S | -8% | ? | -7% | 20* | 38
CC(C)(C)NS(=O)(=O)c1ccc(C(=O)Nc2ccc3c(c2)OCO3)cc1 | -22% | -7% | 6% | 21* | 77*
CCOC(=O)c1csc(NC(=O)c2cc3ccccc3o2)n1 | -15% | ? | -5% | 55* | 75*
O=C(NC(=S)NCC1COc2ccccc2O1)c1ccccc1 (stereo not drawn) | -25% | 4% | 9% | 7 | 11
COc1cccc(C(=O)Nc2ccc3c(cc2=O)[C@@H](NC(C)=O)CCc2cc(OC)c(OC)c(OC)c2-3)c1 | 177% | 2% | 11% | -2 | -5
